ANO1 block = TMEM16A chloride channel inhibitors, primary screen, cell-based, HTS; AID 588511, 2011; Anoctamin-1 (Mus musculus), Q8BHY3; HEK293 TMEM16A/YFP iodide influx fluorescence, ionomycin; 310,000 tested, 1.2% active; normalized B-score (activity score, 25-100; higher = stronger inhibition) at 10 µM;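 active = ratio plate-corrected score three or more library SD toward inhibition, starting fluorescence score within five deviations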;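 also: score derived from kinetic fluorescence span divided by baseline fluorescence per well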
MEKK2 WT-MEK5 = modulators of MEK5 binding to wildtype MEKK2, primary screen, biochemical, multiplex bead flow cytometry, Alexa488-MEK5; Mitogen-activated protein kinase kinase kinase 2 (Homo sapiens), Q9Y2U5; Alexa488-MEK5 binding to MEKK2 WT; actives lie on both sides; binding response (% of control), % at 10 µM; 290,000 tested, 1.1% active; in the data active = binding response below about 67% or above about 130%
MEKK2mut PB1 HTS = MEK5 binding signal on mutant MEKK2 PB1, primary screen, biochemical, multiplex bead flow cytometry, Alexa488-MEK5; Alexa488-MEK5 binding to MEKK2 mutant; percent response, % at 10 µM; 290,000 tested, 0.35% active; AID 1530, 2009; in the data active = percent response above about 24%, passing the limit was not always enough
NTR1 ag = agonists of human NTR1, primary screen, imaging, U2OS cells, beta-arrestin-GFP, high content. Neurotensin receptor type 1 (Homo sapiens), P30989. NTR1-U2OS beta-arrestin-GFP spot imaging, agonist mode. activation, % at 20 µM. 330,000 tested, 0.17% active. AID 493036, 2011;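 active = activation at or above 40% of the spot to cytoplasm intensity ratio, with at least 20 cells analyzed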;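 also: 0% = DMSO without peptide and 100% = 100 nM NTR1 peptide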
Target sequence (P30989 whole entry, looked up): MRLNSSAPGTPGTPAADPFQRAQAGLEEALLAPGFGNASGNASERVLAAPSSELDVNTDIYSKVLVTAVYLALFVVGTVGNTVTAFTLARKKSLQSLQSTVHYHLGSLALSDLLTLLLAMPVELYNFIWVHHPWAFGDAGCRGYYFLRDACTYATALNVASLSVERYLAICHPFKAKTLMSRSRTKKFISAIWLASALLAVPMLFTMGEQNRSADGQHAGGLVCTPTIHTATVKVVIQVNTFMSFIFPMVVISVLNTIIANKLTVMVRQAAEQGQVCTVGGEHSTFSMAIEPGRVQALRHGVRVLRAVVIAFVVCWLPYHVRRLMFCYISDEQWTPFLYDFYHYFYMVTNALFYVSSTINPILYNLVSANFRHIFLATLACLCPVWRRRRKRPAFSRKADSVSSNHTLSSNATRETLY
TMEM16A act = TMEM16A chloride channel activators or potentiators, primary screen, cell-based, HTS. B-score at 10 µM. Anoctamin-1 (Mus musculus), Q8BHY3. AID 623877, 2012. 340,000 tested, 0.3% active. HEK293 TMEM16A/YFP-H148Q/I152L, iodide quench fluorescence; hits give low values;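 active = fluorescence-ratio B-score plate-corrected deviation score at least 3 library SD below zero, with starting fluorescence score within 5 deviations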;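 also: channel opened by trigger with iodide after compound preincubation; score built on the fluorescence ratio of max minus min over baseline; more negative score means more quench and so TMEM16A activation or potentiation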
MEKK3 PB1 HTS = modulators of MEKK3-MEK5 PB1 binding, primary screen, biochemical, wildtype MEKK3, multiplex bead flow cytometry, Alexa488-MEK5 | Mitogen-activated protein kinase kinase kinase 3 (Homo sapiens), Q99759 | bead-based flow cytometry, Alexa488-MEK5 binding to MEKK3; actives lie on both sides; 0 = blocked by unlabeled MEK5, 100 = vehicle | binding response (% of control), % at 10 µM | 290,000 tested, 1.4% active | AID 1529, 2009;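 active = binding response more than 3 SD above or below the average of its plate-row segment, actives on both sides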;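 also: Alexa488 bead fluorescence after subtracting the streptavidin-only scavenger bead signal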
* marks the source's active call; other numbers are inactive results; i = inactive; x = no result given; [ ] = dose if it differs, or a comment. In the library only some 3.4% were active in any assay of this set; here they are far more common.

SMILES	ANO1 block	MEKK2 WT-MEK5	MEKK2mut PB1 HTS	NTR1 ag	TMEM16A act	MEKK3 PB1 HTS
O=C(NCCCN1CCCC1=O)c1cc(-c2ccc3c(c2)OCO3)nc2ccccc12	i	93	0	0	i	101
O=C(NC1CC1)c1cccc(S(=O)(=O)Nc2ccccc2F)c1	i	x	x	1	-4.9*	x
C=CCOC(=O)C1=C(C)NC(SCC(N)=O)=C(C#N)C1c1ccc(C)cc1 (centres undefined)	i	95	-3	1	i	94
CCN(C(=O)CSc1nc(C)nc2sc(C)c(C)c12)c1ccc(F)cc1	x	x	x	0	-41*	x
CNC(=S)/N=C/NOCc1ccc(Cl)cc1Cl	100*	94	-2	2	i	96
Fc1ccccc1CNc1ncnc2sccc12	i	92	-8	0	i	100
COc1ccc(-c2coc3cc4oc(=O)cc(-c5ccccc5)c4cc23)cc1F	i	106	0	4	i	132*
O=C(COc1ccc(Cl)cc1Cl)NN1C(=O)C2C3C=CC(C3)C2C1=O (centres undefined)	i	96	-23	0	i	91
CCCOC(=O)c1ccc(NC(=O)/C=C/c2cccs2)cc1	25*	97	-2	6	i	99
O=C(CCC(=O)c1ccccc1)NCc1ccccc1	i	95	-5	0	i	102
CCN(CC)CCNC(=O)c1[nH]c2ccc(OCc3ccccc3)cc2c1C	i	184*	17	-1	i	110
CCN1CCN(Cc2ccc(NC(=O)c3cc(NC(=O)c4ccc5n[nH]nc5c4)cc(OC)c3)cc2C(F)(F)F)CC1	i	118	13	-1	i	113
COc1ccc(N2CCN(S(=O)(=O)CCNC(=O)COc3ccccc3OC)CC2)cc1	i	101	2	-1	i	102
Cc1c(C)n(C)c2ccc(C(=O)NCCc3ccco3)cc12	i	96	-1	1	i	99
O=C(Nc1ccc2nc3n(c(=O)c2c1)CCCC3)c1cc([N+](=O)[O-])ccc1F	i	97	-1	29	i	100
CCCN(CCC)S(=O)(=O)c1ccc(C(=O)Nc2nnc(-c3cc(OC)cc(OC)c3)o2)cc1	100*	x	x	2	i	x
C=CCOc1ccccc1C(=O)/C=C1/C(=O)Nc2ccccc21	i	98	2	50*	i	101
CCn1c(SCc2cccc(F)c2)nc2c(c1=O)SCC2	i	107	3	4	i	106
c1ccc(-c2nnc(CN3CCCCC3)o2)cc1	i	104	0	-1	i	102
CCN1/C(=C\C=C2\C(=O)N(c3ccccc3)C(=S)N2C)Sc2ccccc21	x	44*[inhibitor]	-41	x	i	75*[inhibitor]
Cc1cc(C(=O)COC(=O)c2ccccc2O)c(C)n1CC1CCCO1 (centres undefined)	x	x	x	3	i	x
CCOc1ccc(NCc2cccn2-c2nnc(N3CCC(C(=O)NCCCN4C(C)CCCC4C)CC3)s2)cc1 (centres undefined)	i	152*	25*	0	i	107
CCCCc1nc(N2CCN(C(=O)c3ccco3)CC2)c(C#N)c2c1CCCC2	100*	92	-1	30	-4.8*	98
CCN1/C(=C2/SC(=S)N(NC(C)=O)C2=O)Sc2ccccc21	i	104	-2	0	i	104
COc1cccc(NC(=O)N2CCCC(C(=O)NC3CCCCC3C)C2)c1 (centres undefined)	i	107	5	1	i	102
SMILES	ANO1 block	MEKK2 WT-MEK5	MEKK2mut PB1 HTS	NTR1 ag	TMEM16A act	MEKK3 PB1 HTS
CC[C@@]1(C(=O)OC)N[C@H](CN(C)S(=O)(=O)c2ccc(C(C)(C)C)cc2)[C@@H]2C(=O)N(Cc3ccccc3)C(=O)[C@@H]21	x	x	x	0	x	x
CCOc1ccc(S(=O)(=O)Nc2cnc3ccccc3c2)cc1	25*	99	4	1	i	99
C#CCOCCOCCOCCNc1nc(N2CCN(C(=O)CCCCCCCCCCNC(=O)[C@H]([C@@H](C)CC)n3cc(CCCCCN)nn3)CC2)nc(N2CCN(C(=O)CCCCCCCCCCNC(=O)[C@H]([C@@H](C)CC)n3cc(CCCCN=C(N)N)nn3)CC2)n1	i	x	x	4	-28*	x
Cc1cc(N2CCN(c3ccccc3)CC2)nc2ccccc12	i	117	23	4	i	113
COc1ccc(Cl)cc1N(CC(=O)NCC(C)C)S(=O)(=O)c1ccc(C)c([N+](=O)[O-])c1	i	101	-1	-1	i	115
COc1ccc(C(=O)OCC(=O)Nc2ccc(OC)c(S(=O)(=O)N3CCCCC3)c2)cc1[N+](=O)[O-]	x	x	x	1	i	x
COc1ccc(-c2nnc(SCC(=O)NC(=O)NCc3ccccc3)o2)cc1	i	106	3	0	i	101
CCC1=NN(C(=O)c2ccc(Cl)cc2)C(O)(c2ccc(C)cc2)C1 (centres undefined)	i	106	5	1	i	102
Cc1ccc(S(=O)(=O)N2[C@@H](c3ccccc3F)C(C(=O)O)=CC[C@H]2c2ccc(C(C)C)cc2)cc1	100*	x	x	17	i	x
CCOc1ccc(NC(=O)CN(C)C(=O)CC(NC(=O)c2ccccc2)c2ccccc2)cc1OCC (centres undefined)	i	x	x	0	-4.9*	x
CC[C@H](C)[C@@H]1NC(=O)c2cc([N+](=O)[O-])cc(F)c2NCCCC[C@@H](C(N)=O)NC(=O)[C@H](CC(N)=O)NC1=O	i	100	2	1	i	108
Cc1onc(C(=O)Nc2ccccc2C(F)(F)F)c1[N+](=O)[O-]	i	0.0*[inhibitor]	-21	-1	i	1.0*[inhibitor]
COc1cc2c(cc1OC)C(c1ccc(-c3ccccc3Cl)o1)=NCC2	i	112	17	58*	i	105
CCOc1ccc(NCc2cccn2-c2nnc(N3CCC(C(=O)NCCCN4CCCCC4)CC3)s2)cc1	i	125	10	0	i	101
O=C1OCC2OC(O)C(O)C(O)C2OC(=O)c2cc(O)c(O)c(O)c2-c2c(O)c(O)c3oc(=O)c4c(c(O)c(O)c5oc(=O)c2c3c54)-c2c1cc(O)c(O)c2O (centres undefined)	x	66*[inhibitor]	-15	x	x	73*[inhibitor]
CCOc1ccc(NCc2cccn2-c2nnc(N3CCC(C(=O)NCCCN4CCCCC4C)CC3)s2)cc1 (centres undefined)	i	147*	33*	2	i	104
